# Data: the supplement of paper PMC11732987, “Enantioselective OTUD7B fragment discovery through chemoproteomics screening and high-throughput optimisation” (Communications Chemistry, 2025)
# Values without a mark were called inactive.
# Assays:
# Assay in all cases: log2 ratio of Biotin-Ahx-Ub-VS probe labelling (fragment/DMSO); higher = less target engagement (more negative = stronger competition), active = hit call of the paper (q ≤ 0.05, log2 ratio ≤ -1)
# Conditions in all cases: compound concentration: 200 uM; treatment time: 3 h
# OTUD6B = target: T1, OTUD6B (UniProt Q8N6M0)
# T1 sequence (whole entry): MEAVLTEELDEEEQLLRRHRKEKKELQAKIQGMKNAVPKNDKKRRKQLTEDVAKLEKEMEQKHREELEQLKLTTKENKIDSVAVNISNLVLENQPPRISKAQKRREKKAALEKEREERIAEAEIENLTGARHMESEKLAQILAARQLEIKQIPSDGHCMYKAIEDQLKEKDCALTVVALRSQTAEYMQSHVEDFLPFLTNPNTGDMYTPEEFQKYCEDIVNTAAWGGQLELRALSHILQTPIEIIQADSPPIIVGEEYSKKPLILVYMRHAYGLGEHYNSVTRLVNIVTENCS
# Procedure, shortened: (§1)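 Lysate from HEK293T cells, 495 µg per sample in Tris/CHAPS/IGEPAL buffer with protease inhibitors, was treated for 3 h in triplicate with fragment at 200 µM or vehicle. Biotin-Ahx-Ub-VS was next added at 0.5 µM final for 1 h. The labelled DUBs were enriched with NeutrAvidin, digested with LysC and trypsin, and run by diaPASEF LC-MS/MS, with values given as average log2 fragment/vehicle ratios by unpaired t-test on global-median-normalised Spectronaut quantities of proteins with ≥2 unique peptides.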
# OTUD7B = target: T2, OTUD7B (UniProt Q6GQQ9)
# T2 sequence (whole entry): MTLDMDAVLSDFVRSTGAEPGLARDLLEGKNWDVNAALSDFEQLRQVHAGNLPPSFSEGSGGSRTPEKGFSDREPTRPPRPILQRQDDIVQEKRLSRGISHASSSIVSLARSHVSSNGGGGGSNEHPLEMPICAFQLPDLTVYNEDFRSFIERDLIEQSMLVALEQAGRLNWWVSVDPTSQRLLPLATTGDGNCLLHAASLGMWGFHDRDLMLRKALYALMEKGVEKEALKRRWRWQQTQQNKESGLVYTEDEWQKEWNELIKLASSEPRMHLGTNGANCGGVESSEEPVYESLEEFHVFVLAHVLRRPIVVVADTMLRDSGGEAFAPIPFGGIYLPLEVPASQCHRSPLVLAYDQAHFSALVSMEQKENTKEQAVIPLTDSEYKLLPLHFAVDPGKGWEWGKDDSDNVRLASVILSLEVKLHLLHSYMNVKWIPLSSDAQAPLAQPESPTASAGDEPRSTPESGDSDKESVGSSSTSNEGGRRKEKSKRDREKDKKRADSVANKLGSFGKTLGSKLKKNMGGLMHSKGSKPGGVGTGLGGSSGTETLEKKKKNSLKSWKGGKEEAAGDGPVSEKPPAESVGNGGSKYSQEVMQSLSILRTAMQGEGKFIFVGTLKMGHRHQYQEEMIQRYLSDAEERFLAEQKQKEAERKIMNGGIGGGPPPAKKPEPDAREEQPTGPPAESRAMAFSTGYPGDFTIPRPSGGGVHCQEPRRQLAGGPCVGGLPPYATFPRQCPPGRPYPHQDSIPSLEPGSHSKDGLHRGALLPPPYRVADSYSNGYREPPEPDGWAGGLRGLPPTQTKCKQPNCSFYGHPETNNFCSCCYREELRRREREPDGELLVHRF
# Procedure, shortened: as §1
# PRPF8 = PRPF8 (UniProt Q6P2Q9)
# Procedure, shortened: as §1
# PSMD7 = target: T3, PSMD7 (UniProt P51665)
# T3 sequence (whole entry): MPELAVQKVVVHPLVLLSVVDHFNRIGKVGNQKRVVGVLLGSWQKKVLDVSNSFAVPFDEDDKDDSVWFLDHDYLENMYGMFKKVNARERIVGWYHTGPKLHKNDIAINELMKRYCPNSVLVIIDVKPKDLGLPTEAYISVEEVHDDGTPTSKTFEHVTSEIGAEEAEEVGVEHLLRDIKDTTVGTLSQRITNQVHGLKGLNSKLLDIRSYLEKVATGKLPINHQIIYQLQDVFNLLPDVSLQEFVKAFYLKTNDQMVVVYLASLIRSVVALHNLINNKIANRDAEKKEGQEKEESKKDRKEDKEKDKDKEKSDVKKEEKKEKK
# Procedure, shortened: as §1
# UCHL1 = UCHL1 (UniProt P09936)
# Sequence of UCHL1 (P09936 whole entry, looked up): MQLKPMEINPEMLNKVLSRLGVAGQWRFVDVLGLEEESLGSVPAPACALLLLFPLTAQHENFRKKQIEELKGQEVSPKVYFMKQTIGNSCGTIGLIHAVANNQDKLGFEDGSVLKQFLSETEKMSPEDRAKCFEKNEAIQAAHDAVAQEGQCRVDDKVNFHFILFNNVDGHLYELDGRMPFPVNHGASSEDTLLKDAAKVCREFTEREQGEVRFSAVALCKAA
# Procedure, shortened: as §1
# UCHL3 = target: T4, UCHL3 (UniProt P15374)
# T4 sequence (whole entry): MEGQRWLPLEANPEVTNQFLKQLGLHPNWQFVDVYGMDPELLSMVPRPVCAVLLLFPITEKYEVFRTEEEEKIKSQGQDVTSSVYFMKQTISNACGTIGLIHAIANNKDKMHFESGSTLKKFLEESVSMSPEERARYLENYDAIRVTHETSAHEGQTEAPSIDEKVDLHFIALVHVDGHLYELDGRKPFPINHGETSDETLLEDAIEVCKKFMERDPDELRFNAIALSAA
# Procedure, shortened: as §1
# UCHL5 = target: T5, UCHL5 (UniProt Q9Y5K5)
# T5 sequence (whole entry): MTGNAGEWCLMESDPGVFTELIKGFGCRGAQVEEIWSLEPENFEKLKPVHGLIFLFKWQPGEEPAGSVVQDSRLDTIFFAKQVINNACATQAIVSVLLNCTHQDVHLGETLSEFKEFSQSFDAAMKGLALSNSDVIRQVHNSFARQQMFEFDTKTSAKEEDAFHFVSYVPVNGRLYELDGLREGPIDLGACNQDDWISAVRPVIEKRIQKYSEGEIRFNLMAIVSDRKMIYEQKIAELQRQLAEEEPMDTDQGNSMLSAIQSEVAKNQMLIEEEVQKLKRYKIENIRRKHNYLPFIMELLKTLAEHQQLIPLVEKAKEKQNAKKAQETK
# Procedure, shortened: as §1
# USP10 = USP10 (UniProt Q14694)
# Sequence of USP10 (Q14694 whole entry): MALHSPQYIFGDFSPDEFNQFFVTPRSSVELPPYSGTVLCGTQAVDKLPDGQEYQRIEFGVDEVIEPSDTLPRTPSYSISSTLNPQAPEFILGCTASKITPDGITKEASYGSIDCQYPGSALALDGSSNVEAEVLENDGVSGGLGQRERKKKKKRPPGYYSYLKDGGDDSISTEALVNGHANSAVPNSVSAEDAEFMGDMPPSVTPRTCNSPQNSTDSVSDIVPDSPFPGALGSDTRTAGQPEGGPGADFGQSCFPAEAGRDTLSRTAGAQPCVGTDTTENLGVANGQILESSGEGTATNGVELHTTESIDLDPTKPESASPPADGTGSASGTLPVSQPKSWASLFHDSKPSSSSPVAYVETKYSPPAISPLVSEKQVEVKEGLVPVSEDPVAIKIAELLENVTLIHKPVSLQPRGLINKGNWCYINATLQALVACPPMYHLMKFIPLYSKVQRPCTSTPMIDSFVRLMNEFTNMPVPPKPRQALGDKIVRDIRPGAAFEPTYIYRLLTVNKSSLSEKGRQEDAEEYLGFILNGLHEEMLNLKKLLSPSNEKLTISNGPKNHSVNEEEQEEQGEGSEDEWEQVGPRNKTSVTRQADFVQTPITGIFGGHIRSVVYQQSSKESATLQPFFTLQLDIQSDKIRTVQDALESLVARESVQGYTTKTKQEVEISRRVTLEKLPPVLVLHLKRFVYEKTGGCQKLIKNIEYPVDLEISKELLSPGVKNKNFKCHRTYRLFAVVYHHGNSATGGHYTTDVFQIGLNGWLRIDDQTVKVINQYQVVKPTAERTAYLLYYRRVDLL
# Procedure, shortened: as §1
# USP15 = target: T6, USP15 (UniProt Q9Y4E8)
# T6 sequence (whole entry): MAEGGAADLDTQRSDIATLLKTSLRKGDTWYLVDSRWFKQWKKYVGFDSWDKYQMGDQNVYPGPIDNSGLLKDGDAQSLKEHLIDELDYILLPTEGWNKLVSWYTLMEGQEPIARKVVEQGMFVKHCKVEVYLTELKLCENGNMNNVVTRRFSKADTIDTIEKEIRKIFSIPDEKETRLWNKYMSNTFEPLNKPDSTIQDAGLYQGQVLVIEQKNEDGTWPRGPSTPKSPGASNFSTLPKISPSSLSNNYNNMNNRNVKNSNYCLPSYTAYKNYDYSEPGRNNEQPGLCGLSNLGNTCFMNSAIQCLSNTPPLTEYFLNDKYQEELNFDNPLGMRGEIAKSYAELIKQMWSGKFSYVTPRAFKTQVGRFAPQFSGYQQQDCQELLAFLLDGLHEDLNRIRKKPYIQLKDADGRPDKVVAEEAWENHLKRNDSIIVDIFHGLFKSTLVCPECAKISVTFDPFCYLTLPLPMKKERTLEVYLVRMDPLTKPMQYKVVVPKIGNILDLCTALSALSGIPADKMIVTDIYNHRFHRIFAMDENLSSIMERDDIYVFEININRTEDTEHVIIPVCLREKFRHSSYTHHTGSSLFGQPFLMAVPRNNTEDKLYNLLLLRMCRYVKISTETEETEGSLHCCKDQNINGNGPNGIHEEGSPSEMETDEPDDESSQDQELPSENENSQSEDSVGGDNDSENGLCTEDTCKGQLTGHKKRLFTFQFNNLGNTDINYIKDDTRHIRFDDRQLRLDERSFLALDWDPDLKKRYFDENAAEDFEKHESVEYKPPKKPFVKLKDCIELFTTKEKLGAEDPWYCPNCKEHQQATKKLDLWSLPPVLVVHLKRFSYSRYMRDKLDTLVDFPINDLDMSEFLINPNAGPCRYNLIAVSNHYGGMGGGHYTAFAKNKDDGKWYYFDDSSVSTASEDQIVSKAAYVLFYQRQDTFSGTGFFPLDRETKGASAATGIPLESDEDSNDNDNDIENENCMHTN
# Procedure, shortened: as §1
# USP16 = USP16 (UniProt Q9Y5T5)
# Sequence of USP16 (Q9Y5T5 whole entry, looked up): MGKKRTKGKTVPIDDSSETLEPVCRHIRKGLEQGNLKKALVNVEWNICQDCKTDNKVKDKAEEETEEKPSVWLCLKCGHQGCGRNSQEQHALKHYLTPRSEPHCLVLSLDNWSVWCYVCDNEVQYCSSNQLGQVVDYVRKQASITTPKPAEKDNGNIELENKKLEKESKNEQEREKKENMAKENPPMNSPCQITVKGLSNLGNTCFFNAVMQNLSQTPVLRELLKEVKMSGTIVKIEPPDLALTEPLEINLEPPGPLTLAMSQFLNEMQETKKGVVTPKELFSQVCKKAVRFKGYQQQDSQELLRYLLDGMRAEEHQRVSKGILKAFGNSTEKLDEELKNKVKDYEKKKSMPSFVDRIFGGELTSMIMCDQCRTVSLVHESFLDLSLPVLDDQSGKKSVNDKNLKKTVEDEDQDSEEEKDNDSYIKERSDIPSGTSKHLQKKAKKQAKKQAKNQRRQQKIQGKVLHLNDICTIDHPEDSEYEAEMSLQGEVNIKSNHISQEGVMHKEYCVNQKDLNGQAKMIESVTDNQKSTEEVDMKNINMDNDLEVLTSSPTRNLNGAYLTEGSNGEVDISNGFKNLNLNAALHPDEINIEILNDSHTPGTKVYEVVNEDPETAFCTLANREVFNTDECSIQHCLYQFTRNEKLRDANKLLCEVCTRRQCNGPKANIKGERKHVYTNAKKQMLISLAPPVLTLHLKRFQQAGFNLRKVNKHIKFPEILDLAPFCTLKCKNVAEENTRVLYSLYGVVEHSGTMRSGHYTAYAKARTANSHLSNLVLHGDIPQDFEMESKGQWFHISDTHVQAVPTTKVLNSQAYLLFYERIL
# Procedure, shortened: as §1
smiles,measurement,setting,value
Cl.O=C(CCl)N1CCn2cncc2C1,log2 ratio of Biotin-Ahx-Ub-VS probe labelling,OTUD6B,-0.541
same,log2 ratio of Biotin-Ahx-Ub-VS probe labelling,OTUD7B,-0.166
same,log2 ratio of Biotin-Ahx-Ub-VS probe labelling,PRPF8,0.208
same,log2 ratio of Biotin-Ahx-Ub-VS probe labelling,PSMD7,0.0226
same,log2 ratio of Biotin-Ahx-Ub-VS probe labelling,UCHL1,-1.37 (active)
same,log2 ratio of Biotin-Ahx-Ub-VS probe labelling,UCHL3,0.291
same,log2 ratio of Biotin-Ahx-Ub-VS probe labelling,UCHL5,0.0547
same,log2 ratio of Biotin-Ahx-Ub-VS probe labelling,USP10,-0.131
same,log2 ratio of Biotin-Ahx-Ub-VS probe labelling,USP15,-0.372
same,log2 ratio of Biotin-Ahx-Ub-VS probe labelling,USP16,-0.425
